The text below walks through data of PubChem BioAssay (NCATS).

Values joined by “and” are separate entries in the source; they are usually repeats but may differ in a detail not shown here. Identical values can stand only once. Results filed as inconclusive are left out. Active and inactive are the calls of the source. Unless noted, calls come from the whole dose curve; as a rule, active = well fitted curve in the direction sought with a large enough effect; inconclusive = small, poorly fitted or top-dose-only effect, or another doubt; inactive = no such curve, though single readings can be large; an effect the other way counts as inactive or inconclusive.

The nature of experiment [1]: Cytometric Cell-Based qHTS for Inhibitors of the mTORC1 Signaling Pathway in MEF (Tsc2-/-, p53-/-) Cells (AID 2660).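 Note: Tsc2 and p53 null MEFs carrying empty vector with compound for 24 h; percent of cells above a phospho-rpS6 to PI ratio cutoff in each well; series mostly up to about 38 µM.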 The essentials: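 Cells are plated, treated with compound for 24 hrs at 37 degree Celsius, then fixed, blocked and immunostained for phospho-rpS6 Ser235/236. Propidium iodide counterstain follows. Per-well % positive cells is derived from the PI-normalized phospho-S6 signal.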
For orientation: Quantitative high-throughput screening tests each substance at several concentrations.

Experiment [2] in a line: High Content Imaging Cell-Based qHTS for Inhibitors of the mTORC1 Signaling Pathway in MEF Cells (AID 2667).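 Note: Tsc2-/- p53-/- MEFs stably re-expressing wild-type Tsc2 exposed 24 h; series mostly up to about 38 µM.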 An outline of the steps: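 Immunofluorescence for rpS6 phosphorylation in MEFs of Tsc2-/-, p53-/- background rescued with WT Tsc2. Compound exposure lasted 24 hrs. Inhibition was scored against rapamycin-treated control wells.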
A short description of experiment [3]: Cytometry Cell-Based qHTS for Inhibitors of the mTORC1 Signaling Pathway in MEF cells (AID 2668).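 Note: Tsc2-/- p53-/- mouse embryonic fibroblasts stably re-expressing wild-type Tsc2; percent cells positive for phospho-rpS6 Ser235/236 relative to propidium iodide stain; series mostly up to about 38 µM.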 The essentials: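 Tsc2-/-, p53-/- MEFs re-expressing WT Tsc2; cpd 24 hrs, 37 degree Celsius; PFA fix, Alexa-488 p-rpS6 (Ser235/236) Ab 2 hrs RT, PI counterstain; Acumen 488nm scan; p-S6/PI ratio → % positive cells; PI count = viability.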
Experiment [4] can be described thus: Validation screen for small molecules that induce DNA re-replication in MCF 10A normal breast cells (AID 463097). Note: nearly all actives have a fitted effect of over 60% in size. Note: potency is the fitted concentration of half-maximal effect. The essentials:
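Image-based qHTS: normal breast cells are incubated with compound for 48 hr, stained with Hoechst, and scanned for total nuclear fluorescence. Compounds raising the fraction of nuclei with elevated DNA content count as re-replication inducers.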

Experiment [5] has as its target Ubiquitin carboxyl-terminal hydrolase 2 (Homo sapiens) (UniProt O75604). Nature of the experiment: qHTS Validation Assay for Inhibitors of Ubiquitin-specific Protease USP2a Using CHOP2 as the Reporter (AID 463106). The essentials:
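10nM USP2 core + cpd, 30min RT; add 25nM Ub-CHOP2/25nM substrate; 60min RT; FI 485/531nm. Buffer Tris pH 8.0, CaCl2, BME, CHAPS. Norm. to NEM = 100% inhibition; time-zero read flags fluorescent artifacts.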

Experiment [6] addresses DNA polymerase III PolC-type (Bacillus subtilis (strain 168)) (UniProt P13267). Nature of the experiment: qHTS Validation Assay for the Inhibitors of DNA Replication in Gram-Positive Bacteria (AID 485295).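 Note: reconstituted holoenzyme with PolC plus beta clamp SSB and primase; PicoGreen fluorescence of double-stranded DNA made on primed circular M13 template; series mostly up to about 57 µM.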 An outline of the steps:
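First, compound is mixed with the reconstituted replication complex and held at room temperature. Next, circular single-stranded M13Gori with nucleotides starts synthesis. Finally, PicoGreen in EDTA halts the reaction and stains double-stranded product for fluorescence reading.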

In experiment [7] the target is Tumor susceptibility gene 101 protein (Homo sapiens) (UniProt Q99816). As to the kind of experiment: qHTS Validation Assay for Iinhibitors of HIV-1 Budding by Blocking the Interaction of PTAP/TSG101 (AID 485342; calls by dose curve). The essentials:
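Binding of a FITC-tagged PTAP-motif peptide (50 nM) to the Tsg101 binding domain (10 uM) is monitored by fluorescence polarization. Compounds are pin-delivered before peptide addition, and incubation runs 20 min at room temperature.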

A short description of experiment [8]: qHTS Validation Assay to Find Inhibitors of Chronic Active B-Cell Receptor Signaling (AID 485345; active = well fitted curve in the direction sought with a large enough effect in the main read-out, with a control signal flat, not every such curve was filed as active). An outline of the steps:
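Read-out: ratio of filter-corrected green (IkappaBalpha fusion) to red (native) luciferase signal in doxycycline-induced TMD8 cells after 4 h at 37C. Titration spanned 46 uM–3 nM; Data were normalised to basal cells and 10 uM MG-132 wells.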

Experiment [9] has as its target Beta-2 adrenergic receptor (Homo sapiens) (UniProt P07550). Nature of the experiment: qHTS validation assay of beta-arrestin-biased ligands of beta2-adrenergic receptor (AID 485366). The essentials: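 Values derive from curve-fitted %Activity of a luminescent beta-arrestin recruitment reporter; compounds tested up to 46 microM on Tango cells for 18 hr at 37 degrees C, 5% CO2.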

The nature of experiment [10]: Quantitative high throughput screen for delayed death inhibitors of the malarial parasite plastid, 96 hour incubation (AID 488745). Note: nearly all actives have a fitted effect of over 70% in size. Note: potency is the fitted concentration of half-maximal effect. An outline of the steps: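 Infected erythrocytes were added to compound in Albumax-supplemented RPMI 1640 at 0.1% parasitemia and 2% hematocrit (final), incubated 96 h at 37 C under 5% CO2, then luciferase reagent was added and luminescence measured.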

The nature of experiment [11]: Quantitative high throughput screen for delayed death inhibitors of the malarial parasite plastid, 48 hour incubation (AID 488752). Note: nearly all actives have a fitted effect of over 65% in size. The essentials: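 Readout is firefly luciferase luminescence from a reporter integrated into the parasite genome, with lower signal taken as inhibited growth. Infected red cells (0.1% parasitemia, 2% hematocrit final) are cultured with compound for one 48 h cycle at 37 C.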

The target in experiment [12] is Thioredoxin reductase 1, cytoplasmic (Rattus norvegicus) (UniProt O89049). Nature of the experiment: qHTS Assay for Substrates of Mammalian Selenoprotein Thioredoxin Reductase 1 (TrxR1) (AID 488772).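 Note: NADPH fluorescence in the first read after selenite addition and not the 8 min delta; series mostly up to about 57 µM; a drop in NADPH fluorescence below the no-compound background marks a TrxR1 substrate.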 An outline of the steps:
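Quantitative HTS in Tris-HCl buffer at pH 7.5 with EDTA and Tween-20, using rat TrxR1, 400 uM NADPH and 400 uM selenite (final). A fall in initial NADPH fluorescence relative to background marked substrate behaviour.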

Experiment [13] has the same target. As to the kind of experiment: qHTS Assay for Inhibitors of Mammalian Selenoprotein Thioredoxin Reductase 1 (TrxR1) (AID 488773). Note: nearly all actives have a fitted effect of over 40% in size. Note: potency is the fitted concentration of half-maximal effect. Conditions: Potency: inhibition. An outline of the steps: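 Steps: enzyme (90 nM) plus NADPH (400 uM final), 5 min at ~22 deg C; compound added, 15 min; selenite (400 uM final) added; fluorescence followed for 8 min. Concentration-response curves derived from the normalized delta values.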

The target of experiment [14] is Flap endonuclease 1 (Homo sapiens) (UniProt P39748). Nature of the experiment: qHTS Validation Assay for the Inhibitors of Human Flap endonuclease 1 (FEN1) (AID 488816). Note: potency is the fitted concentration of half-maximal effect. The essentials: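 Readings taken at 0 and 15 min after starting the reaction with 50 nM (final) substrate supplied the signal. Compounds had first sat with 10 nM FEN1 reagent for 15 min at room temperature. Values come from Hill-equation concentration-response fits.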

Experiment [15] addresses M-phase phosphoprotein 8 (Homo sapiens) (UniProt Q99549). Nature of the experiment: qHTS Validation Assay for Inhibitors for MPP8 Chromodomain Interactions with Methylated Histone Tails (AID 488949). Note: nearly all actives have a fitted effect of over 55% in size. Note: potency is the fitted concentration of half-maximal effect. The essentials: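 50 nM MPP8 + 50 nM b-H3K9me3 peptide, PBS pH 7.4/0.01% Tween-20, 30 min RT; + cpd 30 min RT; + AlphaScreen donor/Ni-chelate acceptor beads 10 ug/mL final, 30 min dark; luminescence read.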

In experiment [16] the target is Chromobox protein homolog 1 (Homo sapiens) (UniProt P83916). Nature of the experiment: qHTS Validation Assay for Inhibitors of HP1-beta Chromodomain Interactions with Methylated Histone Tails (AID 488953). Note: nearly all actives have a fitted effect of over 50% in size. Note: potency is the fitted concentration of half-maximal effect. The essentials:
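50 nM HP1-beta + 50 nM biotin-H3(1-18)K9me3, PBS pH 7.4, 0.01% Tween-20, 30 min RT; compound added, 30 min RT; AlphaScreen beads 10 ug/mL final, 30 min dark; luminescence read.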

In experiment [17] the target is Methanococcus maripaludis chaperonin (MmCpn) (UniProt Q6LX38). Nature of the experiment: High-Throughput Screening for Modulators of Cytosolic Chaperonin Activity: MmCpn Primary Screen (AID 488978).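 Note: 50 nM MmCpn enzyme hydrolysing 30 µM ATP at 37 °C.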 An outline of the steps: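 Steps: chaperonin 50 nM final; add compound, 5 min RT; start with ATP, 30 uM final; hold 10 min at 37C; add ADP Transcreener HTRF reagent, 5 min; read ex 320, em 590 and 665 nm.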

A short description of experiment [18]: High Content Imaging Cell-Based qHTS for Inhibitors of the mTORC1 Signaling Pathway in MEF (Tsc2-/-, p53-/-) Cells (AID 2666).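 Note: percent of cells scored positive for phospho-rpS6 Ser235/236 immunostaining by imaging.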 An outline of the steps: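 Cells were plated, dosed with compound after 24 hrs, and incubated another 24 hrs at 37 degree Celsius. Fixed cells were immunostained for phospho-rpS6 Ser235/236 and counterstained, and the normalized signal was scored as % active cells against rapamycin and DMSO controls.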

Tumor susceptibility gene 101 protein (Homo sapiens), sequence (Q99816 whole entry, looked up, the tested form may be a part): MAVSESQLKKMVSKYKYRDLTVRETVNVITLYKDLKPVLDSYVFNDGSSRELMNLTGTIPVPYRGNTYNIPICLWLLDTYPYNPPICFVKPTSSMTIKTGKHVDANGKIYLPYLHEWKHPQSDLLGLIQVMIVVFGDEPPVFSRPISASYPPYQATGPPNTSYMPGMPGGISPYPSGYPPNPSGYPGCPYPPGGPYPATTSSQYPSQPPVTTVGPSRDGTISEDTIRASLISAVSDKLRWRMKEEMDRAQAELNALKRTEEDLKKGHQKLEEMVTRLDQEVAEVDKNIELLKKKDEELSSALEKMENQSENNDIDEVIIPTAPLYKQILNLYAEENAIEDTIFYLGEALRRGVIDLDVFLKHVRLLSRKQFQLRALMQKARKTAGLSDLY
Ubiquitin carboxyl-terminal hydrolase 2 (Homo sapiens), sequence (O75604 whole entry, looked up): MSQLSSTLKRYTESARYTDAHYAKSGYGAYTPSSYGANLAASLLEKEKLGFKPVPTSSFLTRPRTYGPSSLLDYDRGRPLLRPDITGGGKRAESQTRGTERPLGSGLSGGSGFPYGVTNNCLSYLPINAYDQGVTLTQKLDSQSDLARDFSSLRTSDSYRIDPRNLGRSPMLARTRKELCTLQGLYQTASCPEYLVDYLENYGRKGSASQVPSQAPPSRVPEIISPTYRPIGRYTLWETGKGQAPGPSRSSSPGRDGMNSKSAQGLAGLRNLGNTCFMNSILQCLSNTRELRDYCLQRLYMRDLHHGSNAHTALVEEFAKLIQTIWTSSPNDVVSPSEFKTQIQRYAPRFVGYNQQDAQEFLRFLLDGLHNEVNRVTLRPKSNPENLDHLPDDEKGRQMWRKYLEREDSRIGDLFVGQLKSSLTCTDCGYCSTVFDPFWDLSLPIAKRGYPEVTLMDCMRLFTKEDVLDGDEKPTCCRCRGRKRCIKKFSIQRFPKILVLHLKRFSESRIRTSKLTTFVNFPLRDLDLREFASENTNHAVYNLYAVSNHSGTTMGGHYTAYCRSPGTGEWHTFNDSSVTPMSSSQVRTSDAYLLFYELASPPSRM
Beta-2 adrenergic receptor (Homo sapiens), sequence (P07550 whole entry, looked up): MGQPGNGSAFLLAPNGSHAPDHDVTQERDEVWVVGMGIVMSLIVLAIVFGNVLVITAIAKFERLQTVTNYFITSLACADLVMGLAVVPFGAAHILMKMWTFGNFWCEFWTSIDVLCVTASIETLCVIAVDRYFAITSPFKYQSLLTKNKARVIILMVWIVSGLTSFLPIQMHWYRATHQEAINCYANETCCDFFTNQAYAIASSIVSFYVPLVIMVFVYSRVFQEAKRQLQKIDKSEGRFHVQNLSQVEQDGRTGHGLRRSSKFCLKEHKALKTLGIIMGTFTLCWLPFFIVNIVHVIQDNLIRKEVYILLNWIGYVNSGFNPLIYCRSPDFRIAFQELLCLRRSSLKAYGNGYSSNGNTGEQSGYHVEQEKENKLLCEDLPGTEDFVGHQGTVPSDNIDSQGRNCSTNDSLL
Methanococcus maripaludis chaperonin (MmCpn), sequence (Q6LX38 1-543): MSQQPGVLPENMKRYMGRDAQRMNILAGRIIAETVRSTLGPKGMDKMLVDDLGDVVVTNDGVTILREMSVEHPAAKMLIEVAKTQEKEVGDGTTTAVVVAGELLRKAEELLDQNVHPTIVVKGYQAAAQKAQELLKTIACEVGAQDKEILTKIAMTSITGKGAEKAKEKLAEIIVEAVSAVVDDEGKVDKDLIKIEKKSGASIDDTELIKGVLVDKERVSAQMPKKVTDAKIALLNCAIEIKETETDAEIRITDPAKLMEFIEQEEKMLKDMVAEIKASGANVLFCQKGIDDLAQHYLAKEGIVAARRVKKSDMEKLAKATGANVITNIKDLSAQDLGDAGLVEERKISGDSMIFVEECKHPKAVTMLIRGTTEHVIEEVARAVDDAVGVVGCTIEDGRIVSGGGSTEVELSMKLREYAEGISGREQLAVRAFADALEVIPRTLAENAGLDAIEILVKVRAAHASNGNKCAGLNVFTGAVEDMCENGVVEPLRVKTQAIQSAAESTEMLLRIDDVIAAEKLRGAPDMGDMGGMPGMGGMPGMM
Chromobox protein homolog 1 (Homo sapiens), sequence (P83916 whole entry, looked up): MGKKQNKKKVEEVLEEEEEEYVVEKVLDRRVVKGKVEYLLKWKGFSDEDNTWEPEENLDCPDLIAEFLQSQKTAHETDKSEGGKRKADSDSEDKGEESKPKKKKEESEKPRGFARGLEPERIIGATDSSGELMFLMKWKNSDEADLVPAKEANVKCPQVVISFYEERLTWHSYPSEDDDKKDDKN
Flap endonuclease 1 (Homo sapiens), sequence (P39748 whole entry, looked up): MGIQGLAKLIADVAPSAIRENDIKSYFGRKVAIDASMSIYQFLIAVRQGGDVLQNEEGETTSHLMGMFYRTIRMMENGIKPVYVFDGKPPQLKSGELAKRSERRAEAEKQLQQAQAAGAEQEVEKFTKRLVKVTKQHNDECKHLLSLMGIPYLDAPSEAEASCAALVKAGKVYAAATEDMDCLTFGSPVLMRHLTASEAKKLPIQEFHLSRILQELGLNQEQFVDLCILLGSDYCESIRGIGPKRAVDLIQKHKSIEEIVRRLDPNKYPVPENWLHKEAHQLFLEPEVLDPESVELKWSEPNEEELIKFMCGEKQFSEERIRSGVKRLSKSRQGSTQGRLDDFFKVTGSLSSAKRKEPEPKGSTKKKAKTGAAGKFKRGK
DNA polymerase III PolC-type (Bacillus subtilis (strain 168)), sequence (P13267 whole entry, looked up): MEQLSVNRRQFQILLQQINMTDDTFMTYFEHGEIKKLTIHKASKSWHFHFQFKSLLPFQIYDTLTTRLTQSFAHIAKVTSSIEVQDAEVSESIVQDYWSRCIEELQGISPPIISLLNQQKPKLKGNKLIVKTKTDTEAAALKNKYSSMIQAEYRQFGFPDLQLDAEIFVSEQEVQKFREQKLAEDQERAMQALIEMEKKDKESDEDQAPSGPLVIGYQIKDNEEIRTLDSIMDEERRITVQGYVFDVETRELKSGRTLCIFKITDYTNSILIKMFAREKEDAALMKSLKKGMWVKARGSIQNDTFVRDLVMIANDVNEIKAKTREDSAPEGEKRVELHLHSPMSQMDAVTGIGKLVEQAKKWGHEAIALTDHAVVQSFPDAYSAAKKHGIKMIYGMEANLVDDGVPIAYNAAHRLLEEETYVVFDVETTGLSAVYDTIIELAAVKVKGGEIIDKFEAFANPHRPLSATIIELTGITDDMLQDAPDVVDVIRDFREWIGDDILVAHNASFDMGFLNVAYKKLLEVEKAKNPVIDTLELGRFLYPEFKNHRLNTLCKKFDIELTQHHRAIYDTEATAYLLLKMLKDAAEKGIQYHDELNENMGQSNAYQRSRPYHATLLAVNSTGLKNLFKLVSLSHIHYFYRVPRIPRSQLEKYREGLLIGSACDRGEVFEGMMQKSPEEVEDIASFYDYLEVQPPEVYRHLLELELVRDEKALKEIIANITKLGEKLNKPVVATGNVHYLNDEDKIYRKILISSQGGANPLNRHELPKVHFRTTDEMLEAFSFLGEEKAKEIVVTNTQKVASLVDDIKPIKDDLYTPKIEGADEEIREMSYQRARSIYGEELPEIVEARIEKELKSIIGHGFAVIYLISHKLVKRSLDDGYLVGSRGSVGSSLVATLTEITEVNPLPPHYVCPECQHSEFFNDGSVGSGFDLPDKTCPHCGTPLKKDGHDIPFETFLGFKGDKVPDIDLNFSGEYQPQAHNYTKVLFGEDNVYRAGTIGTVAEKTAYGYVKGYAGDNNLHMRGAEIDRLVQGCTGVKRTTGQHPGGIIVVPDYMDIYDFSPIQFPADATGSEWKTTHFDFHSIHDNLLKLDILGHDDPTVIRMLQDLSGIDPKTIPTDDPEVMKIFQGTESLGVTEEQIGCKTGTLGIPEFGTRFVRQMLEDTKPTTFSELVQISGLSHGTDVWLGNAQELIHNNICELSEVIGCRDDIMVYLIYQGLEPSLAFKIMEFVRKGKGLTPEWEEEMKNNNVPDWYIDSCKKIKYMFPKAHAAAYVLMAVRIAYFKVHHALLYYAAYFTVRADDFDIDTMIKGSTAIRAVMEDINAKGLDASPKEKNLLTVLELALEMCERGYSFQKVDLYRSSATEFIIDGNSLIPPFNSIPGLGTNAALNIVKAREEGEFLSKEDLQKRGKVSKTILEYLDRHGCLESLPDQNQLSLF
M-phase phosphoprotein 8 (Homo sapiens), sequence (Q99549 whole entry, looked up): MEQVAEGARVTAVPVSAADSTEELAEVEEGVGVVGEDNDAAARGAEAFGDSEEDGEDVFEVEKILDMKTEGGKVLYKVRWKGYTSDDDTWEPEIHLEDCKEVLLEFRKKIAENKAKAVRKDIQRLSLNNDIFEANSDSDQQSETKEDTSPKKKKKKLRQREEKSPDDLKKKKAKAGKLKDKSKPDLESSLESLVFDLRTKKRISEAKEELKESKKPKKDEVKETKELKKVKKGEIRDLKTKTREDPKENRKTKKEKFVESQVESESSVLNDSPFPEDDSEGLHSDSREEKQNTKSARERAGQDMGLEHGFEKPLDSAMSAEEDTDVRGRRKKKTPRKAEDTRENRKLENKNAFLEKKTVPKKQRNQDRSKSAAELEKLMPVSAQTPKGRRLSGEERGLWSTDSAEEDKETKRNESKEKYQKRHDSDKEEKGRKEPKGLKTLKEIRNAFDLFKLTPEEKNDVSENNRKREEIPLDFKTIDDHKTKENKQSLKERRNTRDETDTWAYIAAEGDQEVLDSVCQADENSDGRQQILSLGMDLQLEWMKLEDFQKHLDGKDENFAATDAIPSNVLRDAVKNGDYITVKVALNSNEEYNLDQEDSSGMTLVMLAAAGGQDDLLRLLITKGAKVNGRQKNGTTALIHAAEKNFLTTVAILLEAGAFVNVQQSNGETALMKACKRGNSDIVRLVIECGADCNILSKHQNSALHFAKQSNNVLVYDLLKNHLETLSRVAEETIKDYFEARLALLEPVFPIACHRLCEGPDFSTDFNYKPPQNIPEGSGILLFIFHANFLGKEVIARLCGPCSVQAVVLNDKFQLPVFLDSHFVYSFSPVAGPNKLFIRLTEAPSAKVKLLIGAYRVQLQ

For `O=C(O)C1CN(CCCP(=O)(O)O)CCN1` (centres undefined), the call in [1], in experiment [7], in [8], in [9], in experiment [12] and in [17] was inactive. The Potency result in [2], in [3], in [4], in experiment [5], in [6] and in experiment [10] was “inactive” throughout. Further, the Potency result in experiment [11], in experiment [13], in experiment [14], in experiment [15] and in [16] was “inactive” in each case.

On to `N#CC(=C(\N)Sc1ccccc1N)/C(C#N)=C(/N)Sc1ccccc1N`, for which the compound was classed as inactive in [1], in [7], in [9], in experiment [12] and in experiment [17]. Besides, the Potency result in experiment [18], in [5], in experiment [6], in experiment [13] and in experiment [14] was “inactive” each time. The Potency in [4] is 7.94 µM (active).

Take `N[C@@H](CS(=O)O)C(=O)O`: the Potency entry in experiment [18], in experiment [2], in experiment [3], in experiment [4], in [5] and in experiment [6] was “inactive” in each case. The Potency result in [10], in [11], in experiment [13], in experiment [14] and in [15] was “inactive” each time. Also, the result in experiment [7], in [8], in experiment [9], in [12] and in experiment [17] was inactive.

Take `CCN(CC)CCCCCCCCOC(=O)c1cc(OC)c(OC)c(OC)c1`: the call in [1], in [7], in experiment [9], in [12] and in experiment [17] was inactive. In addition, the Potency result in [2], in experiment [4], in [5], in experiment [6], in experiment [13] and in [14] was “inactive” in each case. Also, the Potency entry in experiment [15] and in experiment [16] was “inactive” throughout. Further, in experiment [10], the Potency is 18.5 µM (active).

In the case of `CN1Cc2sccc2C(c2ccc(O)c(O)c2)C1` (centres undefined), the compound was called inactive in experiment [1], in experiment [7], in [8], in experiment [9], in experiment [12] and in experiment [17]. For the same compound, the Potency entry in experiment [2], in [3], in experiment [5], in [6], in [14] and in experiment [15] was “inactive” in each case. Further, the Potency in [13] was 16.8 µM (active).

`COc1cc(N)c(Cl)cc1C(=O)OCCN1CCCCC1`: the Potency result in experiment [18], in experiment [2], in [3], in [4], in experiment [5] and in experiment [6] was “inactive” throughout. The Potency entry in experiment [10], in [11], in experiment [13], in experiment [14] and in [15] was “inactive” throughout. Besides, the compound was classed as inactive in experiment [7], in [8], in experiment [9], in experiment [12] and in experiment [17]. Besides, the Potency in experiment [16] was 0.006 µM (active).

Take `CC(N)(Cc1ccc(O)c(O)c1)C(=O)O` (centres undefined): the Potency entry in experiment [18], in experiment [2], in [3], in experiment [4], in experiment [5] and in experiment [6] was “inactive” each time. For the same compound, the Potency result in experiment [10] is “inactive”. Besides, the outcome in [7], in experiment [8], in experiment [9], in experiment [12] and in experiment [17] was inactive. Besides, the Potency in [13] was 2.99 µM (active); in experiment [14], 2.38 µM (active); in experiment [15], 79.4 µM (active) and 2.38 µM (active); in experiment [16] it was 5.32 µM (active).
